High-throughput results: PubChem BioAssay, National Center for Advancing Translational Sciences (NCATS)
This is a sample that favours compounds with a hit; in the whole collection about 9% have one here.
IMPase Li cell – membrane-permeable IMPase blocker, potentiated with lithium; CHO-M1 cells, IP1 TR-FRET (IP-One), carbachol + lithium; Potency, µM (series often up to 59.4 µM), inactives show at the highest dose activity, negative = IMPase inhibition, hits mostly inhibitors; hit rate 0.35% among 210,000; active = well fitted curve in the direction sought with a large enough effect; inconclusive = small, poorly fitted or top-dose-only effect, or another doubt; inactive = no such curve, though single readings can be large; an effect the other way counts as inactive or inconclusive;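 also: IP1 builds up when IMPase is blocked and the TR-FRET signal falls; plate controls were basal vehicle for no effect and high inhibitor control for full effect; nearly all actives have a fitted effect of over 50% in size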
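CHO cells stably expressing M1 receptor (2000/well) were cultured 16–30 h, then exposed to compounds with a small lithium addition for 30 min at 37C. IP1 was measured by TR-FRET competition; AC50 from Hill fits.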
HPGD block – HPGD (human) dehydrogenase inhibition | hit rate 4.3% among 150,000 | purified HPGD, NADH fluorescence kinetic, PGE2 substrate | AID 894 | Potency, µM, inactives show at the top dose activity change, negative = inhibition, hits mostly inhibitors | P15428
Target sequence (P15428 whole entry, looked up): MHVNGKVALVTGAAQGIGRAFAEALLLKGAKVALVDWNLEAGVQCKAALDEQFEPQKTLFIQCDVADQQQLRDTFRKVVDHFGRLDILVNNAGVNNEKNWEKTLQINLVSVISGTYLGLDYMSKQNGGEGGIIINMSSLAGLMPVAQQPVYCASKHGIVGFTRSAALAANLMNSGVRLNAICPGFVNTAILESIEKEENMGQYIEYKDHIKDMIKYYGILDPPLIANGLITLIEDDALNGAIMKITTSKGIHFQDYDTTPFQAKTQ
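20 nM HPGD preincubated 15 min at room temperature with compound in 50 mM Tris-HCl pH 8, 0.01% Tween 20. Started with 1 mM NAD+ and 30 uM prostaglandin E2; NADH fluorescence (360/450 nm) read 5 times over 30-s intervals, last minus first.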
KinaseGlo FLuc – Kinase-Glo luciferase inhibition (counter-screen); Q27757; Kinase-Glo luciferase, ATP luminescence, 8 min; Potency, µM (doses to about 38.3 µM), for inactives: top-dose activity change, negative = inhibition, usual class: inhibitors; hit rate 0.28% among 200,000; AID 1379; active = well fitted curve in the direction sought with a large enough effect; inconclusive = small, poorly fitted or top-dose-only effect, or another doubt; inactive = no such curve, though single readings can be large; an effect the other way counts as inactive or inconclusive; also: nearly all actives have a fitted effect of over 60% in size
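Light output from Kinase-Glo luciferase with luciferin and 10 uM ATP in 50 mM imidazole pH 7.2, KCl, MgCl2, Tween 20, BSA; compound pin-delivered, 8-min ambient incubation, then luminescence read.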
Lamin A splicing – changes lamin A minigene splicing in HeLa cells | HeLa LMNA splicing GFP/RFP minigene ratio, 48 h | Potency, µM (series often up to 46.1 µM), for inactives: top-dose ratio change, negative = inhibition, usual class: inhibitors | hit rate 0.01% among 200,000 | AID 1487; active = well fitted inhibition curve with a large enough effect in the signal ratio, with a control signal flat, not every such curve was filed as active; inconclusive = small, poorly fitted or top-dose-only effect, or effect the other way, or a change in a side signal; the % refers to the signal ratio
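S3 HeLa stable clones carrying a lamin A-EGFP splicing minigene plus DsRed2 were seeded at 600 cells/well in Opti-MEM with 2% FBS, pin-dosed and incubated 48 h at 37°C. Acumen cytometry (488 nm) gave the GFP/RFP total-intensity ratio.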
ALDH1A1 inh – inhibitors of human aldehyde dehydrogenase 1A1. Purified ALDH1A1, NADH fluorescence, propionaldehyde substrate. Potency, µM (titrated, usually from 75.3 µM), for the others: at the highest dose activity, negative = inhibition, most hits filed as inhibitors. hit rate 7.3% among 220,000. AID 1030;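 also: plate controls were no enzyme wells and a reference inhibitor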
Active calls of the source: *; u = inconclusive; x = no result given; [ ] = remark or other dose. Unless noted, calls follow the shape of the dose curve; as a rule, active = well fitted inhibition curve with a large enough effect (not every such curve was filed as active); inconclusive = small, poorly fitted or top-dose-only effect, or another doubt; inactive = no such curve, though single readings can be large or run the other way. Unless noted, % is scaled to controls: 0 for no effect and ±100 for the full control effect; potency is read from the fitted curve at half-maximal effect.

SMILES	IMPase Li cell	HPGD block	KinaseGlo FLuc	Lamin A splicing	ALDH1A1 inh
O=C1C(Nc2ccccc2)=CC(=O)c2ncccc21	36%	x	x	x	16µM*
COC(=O)c1ccc(NC(=O)C(=O)NCCc2sc3nc(-c4ccc(OC)cc4)nn3c2C)cc1	x	x	x	-8%[46 µM]	x
CC(=O)c1cccc(NC(=O)c2nc(-c3ccc(C)cc3)n3c2CCCCC3)c1	x	x	x	6%[46 µM]	x
CCCc1nc2ccccc2c(=O)n1CC(=O)c1ccccc1	-11%	x	x	x	-4%
Cc1cccc(Cn2nc(C)cc2NC(=O)CCCn2ccc([N+](=O)[O-])n2)c1	10%	x	-2%	16%[46 µM]	-2%
O=C(Cc1cccs1)NC1C(=O)N2C(C(=O)[O-])=C(C[n+]3ccccc3)CSC12 (centres undefined)	11%	32µM*	-14%	u	28µM*
CC(=O)Nc1c(C)nn(-c2ccccc2)c1N1CCC(C(=O)Nc2ccc(Cl)cc2C)CC1	x	x	x	4%[46 µM]	x
CCn1nnc2cc(C(=O)O)ccc21	x	x	x	6%[46 µM]	2%
Cc1cc(C(F)(F)F)c2c(=O)[nH]c(=O)n(Cc3ccccc3)c2n1	-11%[38.3 µM]	10µM*	7%	6%	11%
C=CCN1C(=O)C(CC(=O)Nc2ccc(OC)cc2)SC1=Nc1ccc(S(N)(=O)=O)cc1 (centres undefined)	5%	x	x	x	7.9µM*
C/C(CCC(=O)OC[C@@H]1O[C@H](C#Cc2ccccc2)C=C[C@@H]1Oc1ccc(C)cc1)=N/OC[C@@H](O)COCc1ccco1	x	x	x	x	0%[13.5 µM]
CCCCOC(=O)n1c(=S)oc2cc(Cl)ccc21	-3%[38.3 µM]	-22%	1%	7%[0.0737 µM]	u
COc1ccccc1/C=C(/NC(=O)c1ccc(Cl)cc1Cl)C(=O)O	-3%	x	4%	x	5%
CCc1ccc(CNC(=O)CN2C(=O)c3cccnc3Oc3ccc(Cl)cc32)cc1	x	x	x	18%[46 µM]	x
N#Cc1cc(C(=O)c2cc(Br)ccc2O)cn(C2CC2)c1=O	5%[38.3 µM]	18µM*	2%	u	14µM*
Cc1ccc(NCc2ccc(O)c3ncccc23)cc1	32%	x	-5%	x	3%
CCNc1ncc2nc(-c3cccs3)c(=O)n(Cc3ccc(F)cc3)c2n1	4%	x	x	-9%	u
CCOc1ccc(NS(=O)(=O)c2ccc3c(c2)CCCN3C(=O)C2CCC2)cc1	x	x	x	10%[46 µM]	x
CCOC(=O)c1sc(NC(=O)C2CC2)nc1C	2%[38.3 µM]	-9%	-3%	7%	4%
Cc1nnc(NC(=O)CSc2ccc(-c3ccco3)nn2)s1	-17%	x	-4%	x	7.1µM*
CC(=O)Nc1cccc(NC(=O)Cc2nc(-c3ccccc3)sc2-c2ccc(C)cc2)c1	2%	-14%	-1%	-13%	0%
O=C(/C=C/c1cccc([N+](=O)[O-])c1)NCC1CCCO1 (centres undefined)	17%[38.3 µM]	6.3µM*	3%	-5%	14µM*
COC(=O)c1scc(-c2ccc(C)cc2)c1S(=O)(=O)Nc1cc(OC)c(OC)c(OC)c1	x	x	x	-13%[46 µM]	x
CCn1c(=O)cc(SCC(=O)N2CCCCC2)c2ccccc21	-30%[38.3 µM]	7.9µM*	0%	u	20µM*
C[C@H](O)CO[C@H]1[C@H]2O[C@H]3[C@H](O)[C@@H](O)[C@@H](O[C@H]4[C@H](O)[C@@H](O)[C@@H](O[C@H]5[C@H](O)[C@@H](O)[C@@H](O[C@H]6[C@H](O)[C@@H](OC[C@H](C)O)[C@@H](O[C@H]7[C@H](O)[C@@H](OC[C@H](C)O)[C@@H](O[C@H]8[C@H](O)[C@@H](O)[C@@H](O[C@@H]([C@@H]1O)[C@@H](CO)O2)O[C@@H]8CO)O[C@@H]7CO)O[C@@H]6CO)O[C@@H]5CO)O[C@@H]4CO)O[C@@H]3CO	9%	-7%	2%	x	-2%
SMILES	IMPase Li cell	HPGD block	KinaseGlo FLuc	Lamin A splicing	ALDH1A1 inh
C[C@H]1/C=C\CC(=O)NCc2cccc(c2)CNC(=O)N[C@H]1c1ccccc1	7%	-2%	-1%	x	9%
CS(=O)(=O)Nc1ccc(N2CCCCC2)c(Cl)c1	24%[38.3 µM]	7.1µM*	-1%	-16%	-7%
Cc1ccccc1-n1sc2cc(F)ccc2c1=O	11%	x	-8%	u	0.56µM*
COc1ccc(OC)c(-n2cnc3cc(C(=O)NCCCN4CCOCC4)ccc32)c1	3%[38.3 µM]	25µM*	-5%	-11%	-2%
Cc1nnc(SCc2nc3sc4c(c3c(=O)[nH]2)CCCC4)n(N)c1=O	x	x	x	u	22µM*
COC(=O)c1c(NC(=O)C2CCCO2)sc2c1CCC2 (centres undefined)	26%[38.3 µM]	-24%	-2%	16%	14µM*
COC(=O)[C@@]1(Cc2ccc(OC)cc2)[C@H]2c3cc(C(=O)N(C)C)n(Cc4ccc(C)o4)c3C[C@H]2CN1C(=O)c1ccccc1	-1%	25µM*	-6%	x	u
NCCCCCCNS(=O)(=O)c1cccc2ccccc12	2%	-26%	2%	x	13µM*
CC(=O)Nc1ccc2nc(SCC(=O)Nc3ccc(N4CCOCC4)c(Cl)c3)sc2c1	-16%[38.3 µM]	-1%	-6%	-4%[0.0737 µM]	u
CN(C)c1ccc(N=Cc2nc(-c3ccccc3)oc2OC(=O)c2cccc(Cl)c2)cc1	12%	u	-5%	-9%	13µM*
O=C(CCc1nc(-c2ccc(Cl)cc2)no1)NCC1CCCO1 (centres undefined)	-1%	x	-2%	u	35µM*
CC(C)(C)C(=O)N(Cc1ccc(Cl)cc1)Cc1cccnc1	x	x	x	x	18%
O=C(CSc1nnc(-c2cccnc2)n1Cc1ccco1)c1ccccc1	5%[38.3 µM]	16µM*	-6%	15%	u
CCOC(=O)c1[nH]cnc1C(=O)NCc1ccccc1	x	x	x	x	-6%
Cc1ccc(N=Cc2cc(Cc3ccccc3Cl)cc([N+](=O)[O-])c2O)c(O)c1	-3%	x	-9%	x	11µM*
CCCNC(=O)c1ccc2c(c1)ncn2-c1ccccc1OC	-7%[38.3 µM]	18µM*	-2%	-13%	2%
COCc1nnc(NC(=O)c2sc3ccccc3c2Cl)s1	-20%[38.3 µM]	32µM*	-5%	-10%	u
C=CCN1C(=O)CN=C1Nc1cccc(C)c1	x	x	x	4%	-2%
CCCCNC(=O)/C(C#N)=C/c1ccc2c(c1)OCCO2	8%	u	-1%	-10%	6.3µM*
Nc1ncnc2nc(Cl)[nH]c12	5%	-4%	-3%	-7%	8%
Nc1c(C(=O)NCc2cccnc2)sc(=S)n1-c1ccccc1	-6%[38.3 µM]	14µM*	-1%	-11%	8.9µM*
CC(C)(C)c1ccc(NC(=O)N2CCCN(c3c(Cl)cncc3Cl)CC2)cc1	x	x	x	-1%[46 µM]	u
CC(C)(C)C1CCC(=NNC(=O)CN(c2ccccc2)S(=O)(=O)c2ccccc2[N+](=O)[O-])CC1 (centres undefined)	-6%	-20%	1%	-7%	10µM*
O=C1c2ccccc2C(=O)C1(O)O	2%	-7%	x	x	1.2µM*
